Source: PubChem BioAssay AID1159580 (chemical genetic matrix, 2015)
Out of some 5,500 compounds screened, about 2,000 (36%) were called active. Another 18% or so got no clear call; they are omitted. Rule as the data show it: active = normalized growth mostly below about 0.91 (no sharp cut-off); inconclusive = no clear call, values can overlap the other calls; inactive = mostly above about 0.92. Some of the results follow.

Experiment: chemical genetic growth profiling, strain panel (AID 1159580);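 also: tested at 20 µM; growth read once vehicle control cultures reached saturation at 30 °C; 1 = growth at the plate median or of vehicle wells; lower values mean less growth of the strain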
Conditions: S. cerevisiae deletion strains, growth OD
[1] = locus YAR019C, strain CDC15, hits give low values
[2] = locus YBL105C, strain PKC1, hits give low values
[3] = locus YBR135W, strain CKS1, hits give low values
[4] = locus YBR136W, strain MEC1, hits give low values
[5] = locus YBR160W, strain CDC28, hits give low values
[6] = locus YDL017W, strain CDC7, hits give low values
[7] = locus YDL028C, strain MPS1, hits give low values
[8] = locus YDL101C, strain DUN1, hits give low values
[9] = locus YDL108W, strain KIN28, hits give low values
[10] = locus YDL132W, strain cdc53, hits give low values
[11] = locus YDL214C, strain PRR2, hits give low values
[12] = locus YDR052C, strain DBF4, hits give low values
[13] = locus YDR054C, strain cdc34, hits give low values
[14] = locus YDR226W, strain ADK1, hits give low values
[15] = locus YDR477W, strain SNF1, hits give low values
[16] = locus YER123W, strain YCK3, hits give low values
[17] = locus YER133W, strain GLC7, hits give low values
[18] = locus YFL009W, strain cdc4, hits give low values
[19] = locus YFL029C, strain CAK1, hits give low values
[20] = locus YFR003C, strain YPI1, hits give low values
[21] = locus YFR028C, strain CDC14, hits give low values
[22] = locus YGR040W, strain KSS1, hits give low values
[23] = locus YGR052W, strain FMP48, hits give low values
[24] = locus YGR092W, strain DBF2, hits give low values
[25] = locus YHR030C, strain SLT2, hits give low values
[26] = locus YHR079C, strain IRE1, hits give low values
[27] = locus YHR082C, strain KSP1, hits give low values
[28] = locus YHR205W, strain SCH9, hits give low values
[29] = locus YIL147C, strain SLN1, hits give low values
[30] = locus YJL095W, strain BCK1, hits give low values
[31] = locus YJL128C, strain PBS2, hits give low values
[32] = locus YJL157C, strain FAR1, hits give low values
[33] = locus YJR016C, strain ILV3, hits give low values
[34] = locus YJR066W, strain TOR1 (second series), hits give low values
[35] = locus YJR066W, strain TOR1, hits give low values
[36] = locus YKL048C, strain ELM1, hits give low values
[37] = locus YKL067W, strain YNK1, hits give low values
[38] = locus YKL101W, strain HSL1, hits give low values
[39] = locus YKL193C, strain SDS22, hits give low values
[40] = locus YKL203C, strain TOR2, hits give low values
[41] = locus YLR113W, strain HOG1, hits give low values
[42] = locus YLR133W, strain CKI1, hits give low values
[43] = locus YLR403W, strain SFP1, hits give low values
[44] = locus YML070W, strain DAK1, hits give low values
[45] = locus YMR001C, strain CDC5, hits give low values
[46] = locus YMR205C, strain PFK2 (second series), hits give low values
[47] = locus YMR277W, strain FCP1, hits give low values
[48] = locus YNL006W, strain LST8, hits give low values
[49] = locus YNL020C, strain ARK1, hits give low values
[50] = locus YNL161W, strain CBK1, hits give low values
[51] = locus YNL183C, strain NPR1, hits give low values
[52] = locus YNL207W, strain RIO2, hits give low values
[53] = locus YNL222W, strain SSU72, hits give low values
[54] = locus YNL307C, strain MCK1 (second series), hits give low values
[55] = locus YOL078W, strain AVO1, hits give low values
[56] = locus YOL136C, strain PFK27, hits give low values
[57] = locus YOR061W, strain CKA2, hits give low values
[58] = locus YOR119C, strain RIO1, hits give low values
[59] = locus YOR231W, strain MKK1, hits give low values
[60] = locus YOR329C, strain SCD5, hits give low values
[61] = locus YPL031C, strain PHO85, hits give low values
[62] = locus YPL153C, strain RAD53, hits give low values
[63] = locus YPL204W, strain HRR25, hits give low values
[64] = locus YPL209C, strain IPL1, hits give low values
[65] = locus YPL256C, strain CLN2, hits give low values
[66] = locus YPR025C, strain CCL1, hits give low values
[67] = locus YPR106W, strain ISR1, hits give low values
[68] = locus YPR111W, strain DBF20, hits give low values
[69] = strain NNK1, hits give low values
[70] = strain TSCII, hits give low values

Measured: normalized growth

Oc1c(Cl)cc(Cl)cc1C=Nc1ccc(Sc2ccccc2)nc1Sc1ccccc1
active: [11] 0.675 | [15] 0.6 | [17] 0.635 | [22] 0.684 | [24] 0.217 | [25] 0.322 | [26] 0.472 | [27] 0.599 | [28] 0.462 | [30] 0.414 | [32] 0.56 | [35] 0.482 | [36] 0.734 | [37] 0.584 | [38] 0.674 | [41] 0.667 | [42] 0.585 | [43] 0.49 | [46] 0.59 | [49] 0.566 | [54] 0.517 | [57] 0.392 | [58] 0.652 | [59] 0.509 | [61] 0.598 | [62] 0.535 | [63] 0.577 | [65] 0.619
inactive: [1] 0.938 | [2] 0.958 | [3] 0.954 | [4] 0.954 | [5] 0.954 | [6] 0.956 | [7] 0.922 | [8] 0.97 | [9] 0.945 | [10] 0.95 | [12] 0.968 | [13] 0.95 | [14] 0.956 | [16] 0.7 | [18] 0.945 | [19] 0.943 | [20] 0.955 | locus YFR019W, strain FAB1, hits give low values 0.916 | [21] 0.942 | [23] 0.616 | [29] 0.939 | [31] 0.913 | [33] 0.961 | [34] 0.771 | [39] 0.945 | [40] 0.748 | [44] 0.727 | [45] 0.943 | [47] 0.929 | [48] 0.942 | [50] 0.957 | [51] 0.606 | [52] 0.962 | [53] 0.938 | [55] 0.955 | [56] 0.693 | [60] 0.948 | [64] 0.951 | [66] 0.95 | [67] 0.956 | [68] 0.941 | [69] 0.965 | [70] 0.95

Oc1c(Br)cc(Br)cc1C=Nc1ccc(Sc2ccccc2)nc1Sc1ccccc1
active: [11] 0.331 | [15] 0.311 | [16] 0.364 | [17] 0.285 | [22] 0.351 | [23] 0.196 | [24] 0.155 | [25] 0.103 | [26] 0.151 | [27] 0.155 | [28] 0.0625 | [30] 0.14 | [32] 0.208 | [34] 0.591 | [35] 0.162 | [36] 0.483 | [37] 0.24 | [38] 0.353 | [40] 0.388 | [41] 0.383 | [42] 0.226 | [43] 0.134 | [44] 0.406 | [46] 0.248 | [49] 0.174 | [51] 0.236 | [54] 0.222 | [56] 0.43 | [57] 0.142 | [58] 0.313 | [59] 0.196 | [61] 0.29 | [62] 0.249 | [63] 0.311 | [65] 0.314
inactive: [1] 0.92 | [2] 0.945 | [3] 0.926 | [4] 0.945 | [5] 0.936 | [6] 0.948 | [7] 0.917 | [8] 0.969 | [9] 0.926 | [10] 0.931 | [12] 0.955 | [13] 0.927 | [14] 0.932 | [18] 0.927 | [19] 0.937 | [20] 0.94 | [21] 0.924 | [29] 0.931 | [31] 0.904 | [33] 0.953 | [39] 0.93 | [45] 0.922 | [47] 0.904 | [48] 0.941 | [50] 0.945 | [52] 0.953 | [53] 0.915 | [55] 0.928 | [60] 0.951 | [64] 0.949 | [66] 0.935 | [67] 0.945 | [68] 0.915 | [69] 0.945 | [70] 0.928
